Measurements from PubChem BioAssay AID602144 (Vanderbilt Specialized Chemistry Center, 2011).
The source made the active and inactive calls. No stated cut-off is given here; in the data, active means remaining activity below about 50%; inactive means the rest.

biological target: Phospholipase D1 (Homo sapiens) (UniProt Q13393); experiment: cellular phospholipase D1 activity inhibition – Calu-1 cells, single concentration (AID 602144); conditions: cellular PLD1 activity, active compounds read low;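 further: tested at 200 nM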
Sequence (Q13393 whole entry, looked up): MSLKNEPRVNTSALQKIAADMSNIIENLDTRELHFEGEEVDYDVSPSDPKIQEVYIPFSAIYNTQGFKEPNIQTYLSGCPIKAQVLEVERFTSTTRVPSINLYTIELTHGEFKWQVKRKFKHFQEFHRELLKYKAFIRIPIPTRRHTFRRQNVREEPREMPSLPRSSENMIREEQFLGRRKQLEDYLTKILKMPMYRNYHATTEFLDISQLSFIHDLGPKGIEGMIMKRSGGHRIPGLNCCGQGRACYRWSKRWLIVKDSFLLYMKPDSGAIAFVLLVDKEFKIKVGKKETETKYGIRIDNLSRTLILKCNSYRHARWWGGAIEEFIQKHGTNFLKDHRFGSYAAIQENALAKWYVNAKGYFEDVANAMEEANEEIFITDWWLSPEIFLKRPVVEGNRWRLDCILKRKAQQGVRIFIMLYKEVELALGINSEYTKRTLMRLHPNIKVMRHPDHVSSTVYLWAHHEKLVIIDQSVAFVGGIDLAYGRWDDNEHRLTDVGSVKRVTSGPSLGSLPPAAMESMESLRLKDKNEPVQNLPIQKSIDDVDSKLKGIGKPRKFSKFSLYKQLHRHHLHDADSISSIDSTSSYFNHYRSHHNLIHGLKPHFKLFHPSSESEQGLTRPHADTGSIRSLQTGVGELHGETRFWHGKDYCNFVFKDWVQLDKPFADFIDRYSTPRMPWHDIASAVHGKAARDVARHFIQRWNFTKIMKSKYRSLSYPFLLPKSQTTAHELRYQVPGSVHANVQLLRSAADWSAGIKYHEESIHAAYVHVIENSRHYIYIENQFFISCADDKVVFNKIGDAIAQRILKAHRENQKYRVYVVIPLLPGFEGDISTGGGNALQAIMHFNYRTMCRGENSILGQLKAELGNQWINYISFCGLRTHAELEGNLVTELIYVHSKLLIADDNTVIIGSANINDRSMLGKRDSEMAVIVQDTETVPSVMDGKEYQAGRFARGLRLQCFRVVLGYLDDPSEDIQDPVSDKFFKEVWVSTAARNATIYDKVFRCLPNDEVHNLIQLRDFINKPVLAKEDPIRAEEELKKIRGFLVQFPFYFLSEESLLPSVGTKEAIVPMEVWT
Sequence (Q13393 whole entry, looked up): as above

Compound | remaining activity
Cc1cccc(NC(=S)NCCN2CCC(n3c(=O)[nH]c4ccccc43)CC2)c1 | 148% (inactive)
CC1(C)[C@H]2CC[C@]1(CS(=O)(=O)NCCN1CCC(n3c(=O)[nH]c4ccccc43)CC1)C(=O)C2 | 121% (inactive)
C[C@@H](CN1CCC2(CNCc3ccccc32)C1)NC(=O)c1ccc2ccccc2c1 (some centres undefined) | 95.4% (inactive)
COc1cccc(N2CCN(CCNC(=O)c3ccc(F)cc3)CC2)c1 | 110% (inactive)
O=C(NCCN1CCC(n2nnc3ccccc32)CC1)c1ccc2ccccc2c1 | 19.1% (active)
C[C@@H](CN1CCC(n2nnc3cc(C(F)(F)F)ccc32)CC1)NC(=O)c1ccc2ccccc2c1 | 65.2% (inactive)
O=C(CCc1ccc(F)cc1)NCCN1CCC(n2c(=O)[nH]c3ccccc32)CC1 | 75.2% (inactive)
O=C(NCCN1CCC2(CC1)CCN(c1ccccc1)C2=O)c1ccc2ccccc2c1 | 113% (inactive)
C[C@@H](CN1CCC2(C=Cc3ccccc32)CC1)NC(=O)c1cnc2ccccc2c1 | 137% (inactive)
C[C@@H](CN1CCC(n2c(=O)[nH]c3cc(F)ccc32)CC1)NC(=O)c1ccc(F)c(F)c1 | 19.7% (active)
O=c1[nH]c2ccccc2n1C1CCN(CCNS(=O)(=O)c2cccc3cccnc23)CC1 | 121% (inactive)
C[C@@H](CN1CCC(c2nc3ccccc3[nH]2)CC1)NC(=O)C1CC1c1ccccc1 (some centres undefined) | 87.4% (inactive)
O=C1c2ccccc2C(=O)N1CCCN1CCC(c2nc3ccccc3[nH]2)CC1 | 95.3% (inactive)
C[C@@H](CN1CCC2(CC1)CN(S(C)(=O)=O)c1ccccc12)NC(=O)c1cnc2ccccc2c1 | 118% (inactive)
